Test results published in PubChem BioAssay.
Active and inactive are the calls of the source. Unless noted, no rule for the calls is given here.

Tests used:
[1] = system: Wnt5a (protein binding on small-molecule microarray); experiment: Wnt5a binders on small-molecule microarray, primary screen, biophysical, 635/667 nm fluorescence (AID 1142); conditions: 635 nm fluorescence, higher = more signal;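 also: fluorescence read at 667 nm with signal to noise per printed feature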
[2] = cell viability in Huh7 cells, primary screen, cytotoxicity control for HCV replication inhibitor project, CellTiter-Glo luminescence, basal, 48 h (AID 1143); conditions: Huh7 HCV replicon, higher = more signal, called active from +8 up or from −8 down;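 also: Huh7 hepatoma cells carrying a hepatitis C replication reporter with no stimulus; test concentration not given here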
[3] = P. aeruginosa biofilm formation inhibitors, primary screen, PAO1 strain, BacTiter-Glo luminescence, LB-PBS (AID 1144); conditions: 12 h, higher = more signal
[4] = CREB reporter modulators without forskolin, primary screen, cell-based, PC12, CRE-LacZ reporter, unstimulated (AID 1145); conditions: no forskolin, luminescence, 4.5 h, higher = more signal, called active from +8 up or from −8 down
[5] = CREB reporter modulators under forskolin, primary screen, cell-based, PC12, CRE-LacZ reporter, forskolin-stimulated (AID 1146); conditions: luminescence, 4.5 h, higher = more signal, called active from +8 up or from −8 down;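 also: PC12 cells with 6xCRE LacZ reporter stimulated by forskolin 10 µM; beta-galactosidase reporter signal reflecting CREB driven transcription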
[6] = biological target: Streptavidin (Streptomyces avidinii) (UniProt P22629); experiment: streptavidin binders on small-molecule microarray, primary screen, artefact control for SMM compound annotation, biophysical, 635/667 nm fluorescence (AID 1147); conditions: streptavidin binding, higher = more signal;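 also: signal reflects streptavidin binding to arrayed compounds as a control protein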
[7] = small-molecule binders of probe aInhba, primary screen, biochemical, small-molecule microarray, 635/667 nm fluorescence (AID 1148); conditions: higher = more signal;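 also: score merges 667nm spot fluorescence with signal-to-noise for antibody binding to printed compounds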
Torsin-1A (Homo sapiens) [8] = biological target: Torsin-1A (Homo sapiens) (UniProt O14656); experiment: torsin A binders from cell lysate, primary screen, small-molecule microarray, wild-type, 635/667 nm (AID 1149); conditions: COS7 hTOR1A-WT lysate, 635 nm fluorescence, higher = more signal
Torsin-1A (Homo sapiens) [9] = biological target: Torsin-1A (Homo sapiens) (UniProt O14656); experiment: small-molecule binders of mutant TOR1A in lysate, primary screen, cell lysate, small-molecule microarray, COS7 lysate, 635/667 nm fluorescence (AID 1150); conditions: COS7 hTOR1A mutant lysate, 635 nm fluorescence, higher = more signal;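 also: score pools 667 nm emission and signal to noise measuring lysate protein binding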
[10] = system: Sonic hedgehog protein (Shh); experiment: small-molecule binders of Shh protein, primary screen, biochemical, small-molecule microarray, 635/667 nm fluorescence (AID 1151); conditions: small-molecule microarray binding, 635 nm fluorescence; higher = more signal;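 also: Shh protein binding to compounds spotted on small-molecule microarray slides; score combines spot fluorescence intensity with signal-to-noise across triplicate slides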
[11] = E. coli DRC41 culture turbidity changes, primary screen, E. coli filamentation inducer project, strain DRC41, OD650, 48 h (AID 1152);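 also: E. coli MC1000 strain DRC41 lacking acrAB efflux pump and sulA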; conditions: E. coli DRC41 (acrAB sulA), higher = more signal, called active from +8 up or from −8 down
[12] = small-molecule binders of probe aLefty1, primary screen, biochemical, small-molecule microarray, 635/667 nm fluorescence (AID 1153); conditions: higher = more signal;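 also: score merges spot fluorescence with signal-to-noise ratio from the scanned slide images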
[13] = PSAC antagonists in infected red cells, primary screen, cell-based, P. falciparum Indochina, OD700, 1 h (AID 1154); conditions: P. falciparum Indochina infected RBC osmotic lysis, higher = more signal, called active from +8 up or from −8 down
[14] = PSAC antagonists in infected red cells, primary screen, cell-based, P. falciparum Indochina, OD700, 2 h (AID 1155);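 also: lysis reports solute entry through the parasite surface anion channel PSAC; channel blockers reduce lysis of infected cells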; conditions: P. falciparum Indochina infected erythrocytes, osmotic lysis OD700; higher = more signal, called active from +8 up or from −8 down
[15] = osmotic lysis modulators in infected erythrocytes, primary screen, PSAC antagonist project, cell-based, P. falciparum Indochina, OD700, 3 h (AID 1156); conditions: higher = more signal, called active from +8 up or from −8 down
[16] = PSAC antagonists in infected red cells, primary screen, cell-based, P. falciparum Indochina, OD700, 18 h (AID 1157); conditions: P. falciparum Indochina infected erythrocytes, osmotic lysis OD700, 18 h; higher = more signal, called active from +8 up or from −8 down
[17] = modulators of S6 phosphorylation in cells, primary screen, cell-based, A549, cytoblot, luminescence, serum-stimulated (AID 1158); conditions: A549 phospho-S6 cytoblot, 5 h, higher = more signal;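 also: serum-stimulated A549 lung adenocarcinoma cells; signal is phosphorylated S6 detected by cytoblot immunostaining with HRP secondary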
[18] = biological target: NADPH oxidase 2 (Homo sapiens) (UniProt P04839); experiment: NOX2-dependent H2O2 signal modulators, primary screen, NOX inhibitor project, cell-based, HEK293-NOX2, PMA-stimulated, Amplex Red fluorescence (AID 1159); conditions: 45 min, higher = more signal, called active from +8 up or from −8 down; also: test concentration not given here
[19] = biological target: NADPH oxidase 4 (Homo sapiens) (UniProt Q9NPH5); experiment: NOX4-dependent H2O2 signal modulators, primary screen, NOX inhibitor project, cell-based, HEK293-NOX4, tetracycline-induced, Amplex Red fluorescence (AID 1160); conditions: 45 min, higher = more signal, called active from +8 up or from −8 down
[20] = biological target: NADPH oxidase 5 (Homo sapiens) (UniProt Q96PH1); experiment: NOX5-dependent H2O2 signal modulators, primary screen, NOX inhibitor project, cell-based, HEK293-NOX5, Amplex Red fluorescence (AID 1161); conditions: HEK293-NOX5, ionomycin, 45 min, higher = more signal
NADPH oxidase 5 (Homo sapiens), sequence (Q96PH1 whole entry, looked up): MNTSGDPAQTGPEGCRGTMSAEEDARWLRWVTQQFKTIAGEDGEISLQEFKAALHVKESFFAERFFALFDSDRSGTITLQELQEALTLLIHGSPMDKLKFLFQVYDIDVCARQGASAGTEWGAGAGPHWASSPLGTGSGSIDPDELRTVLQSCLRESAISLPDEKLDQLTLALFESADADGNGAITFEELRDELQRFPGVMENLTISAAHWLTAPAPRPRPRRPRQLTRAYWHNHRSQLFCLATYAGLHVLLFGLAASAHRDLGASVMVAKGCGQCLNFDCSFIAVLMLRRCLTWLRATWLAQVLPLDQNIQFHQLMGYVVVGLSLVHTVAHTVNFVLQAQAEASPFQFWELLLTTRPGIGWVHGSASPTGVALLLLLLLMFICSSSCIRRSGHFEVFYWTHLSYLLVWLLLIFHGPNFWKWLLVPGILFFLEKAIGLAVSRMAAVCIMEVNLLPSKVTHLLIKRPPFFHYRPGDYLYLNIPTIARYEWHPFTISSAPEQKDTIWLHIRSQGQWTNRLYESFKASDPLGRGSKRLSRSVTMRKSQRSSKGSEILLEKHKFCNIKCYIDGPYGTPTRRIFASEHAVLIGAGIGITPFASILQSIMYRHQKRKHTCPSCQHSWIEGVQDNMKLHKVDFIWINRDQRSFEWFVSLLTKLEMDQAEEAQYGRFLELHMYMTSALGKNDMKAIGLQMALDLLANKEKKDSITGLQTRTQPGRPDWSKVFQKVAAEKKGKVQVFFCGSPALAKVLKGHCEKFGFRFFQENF

Torsin-1A (Homo sapiens), sequence (O14656 whole entry, looked up): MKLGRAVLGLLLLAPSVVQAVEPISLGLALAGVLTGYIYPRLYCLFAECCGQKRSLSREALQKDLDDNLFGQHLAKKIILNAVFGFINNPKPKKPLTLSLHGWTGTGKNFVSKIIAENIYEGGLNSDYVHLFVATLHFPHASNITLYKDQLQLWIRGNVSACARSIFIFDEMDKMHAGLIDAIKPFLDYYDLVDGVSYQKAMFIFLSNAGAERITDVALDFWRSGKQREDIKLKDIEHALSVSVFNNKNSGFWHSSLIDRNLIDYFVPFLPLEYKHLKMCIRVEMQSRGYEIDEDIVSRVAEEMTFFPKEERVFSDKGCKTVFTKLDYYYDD
Streptavidin (Streptomyces avidinii), sequence (P22629 whole entry, looked up): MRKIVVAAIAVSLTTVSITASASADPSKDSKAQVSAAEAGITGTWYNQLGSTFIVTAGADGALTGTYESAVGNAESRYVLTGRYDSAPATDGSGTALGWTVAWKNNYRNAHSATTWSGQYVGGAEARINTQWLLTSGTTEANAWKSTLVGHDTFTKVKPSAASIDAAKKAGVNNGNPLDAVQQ
NADPH oxidase 2 (Homo sapiens), sequence (P04839 whole entry, looked up): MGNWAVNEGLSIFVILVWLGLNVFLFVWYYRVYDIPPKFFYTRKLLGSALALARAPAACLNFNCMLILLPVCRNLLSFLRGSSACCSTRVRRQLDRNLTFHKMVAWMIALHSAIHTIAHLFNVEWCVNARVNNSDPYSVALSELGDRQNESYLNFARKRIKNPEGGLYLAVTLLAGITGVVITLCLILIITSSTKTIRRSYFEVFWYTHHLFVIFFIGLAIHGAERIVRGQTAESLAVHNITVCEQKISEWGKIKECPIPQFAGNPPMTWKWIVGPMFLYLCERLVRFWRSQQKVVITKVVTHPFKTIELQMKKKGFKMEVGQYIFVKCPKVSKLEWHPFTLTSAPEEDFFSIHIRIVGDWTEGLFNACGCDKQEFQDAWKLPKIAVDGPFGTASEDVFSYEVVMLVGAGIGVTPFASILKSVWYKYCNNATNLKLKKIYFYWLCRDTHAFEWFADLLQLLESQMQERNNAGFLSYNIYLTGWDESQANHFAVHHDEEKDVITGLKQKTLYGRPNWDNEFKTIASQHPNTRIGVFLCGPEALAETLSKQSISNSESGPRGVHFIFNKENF
NADPH oxidase 4 (Homo sapiens), sequence (Q9NPH5 whole entry, looked up): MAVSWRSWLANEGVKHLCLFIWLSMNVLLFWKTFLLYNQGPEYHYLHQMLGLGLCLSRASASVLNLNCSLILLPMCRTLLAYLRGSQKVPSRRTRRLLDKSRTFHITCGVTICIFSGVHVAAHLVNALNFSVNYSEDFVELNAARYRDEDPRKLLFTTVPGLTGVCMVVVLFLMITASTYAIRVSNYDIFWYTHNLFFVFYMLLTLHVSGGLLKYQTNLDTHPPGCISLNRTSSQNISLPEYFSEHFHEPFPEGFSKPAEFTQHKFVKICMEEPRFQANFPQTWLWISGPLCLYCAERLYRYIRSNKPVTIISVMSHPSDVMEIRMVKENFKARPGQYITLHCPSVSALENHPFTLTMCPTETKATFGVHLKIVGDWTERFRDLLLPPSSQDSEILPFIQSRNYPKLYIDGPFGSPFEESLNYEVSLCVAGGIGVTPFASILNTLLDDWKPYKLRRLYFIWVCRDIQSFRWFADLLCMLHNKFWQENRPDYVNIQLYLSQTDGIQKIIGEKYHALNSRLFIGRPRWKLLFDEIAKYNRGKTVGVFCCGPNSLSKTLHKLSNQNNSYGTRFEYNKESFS

Row | Structure (SMILES) | composite z-score [1] | z-score [2] | z-score [3] | z-score [4] | z-score [5] | composite z-score [6] | composite z-score [7] | composite z-score (Torsin-1A (Homo sapiens) [8]) | composite z-score (Torsin-1A (Homo sapiens) [9]) | composite z-score [10] | z-score [11] | composite z-score [12] | z-score [13] | z-score [14] | z-score [15] | z-score [16] | z-score [17] | z-score [18] | z-score [19] | z-score [20]
1 | CC1O[C@H]2C3=C(C(=O)[C@@H]4O[C@@H]4[C@H]3O)[C@@H]1C1[C@@H](C)OC=C3[C@H](O)C4O[C@@H]4C(=NOCc4ccccc4)[C@]312 (stereo not given in full) | 0.161 | -3.64 (inactive) | 0.933 (inactive) | 2.18 (inactive) | 6.5 (inactive) | -0.438 | -0.0963 | 1.66 | -0.073 | 0.242 | -0.259 (inactive) | -0.184 | 1.3 (inactive) | 0.184 (inactive) | 0.0322 (inactive) | 0.0995 (inactive) | -0.871 | 0.32 (inactive) | 0.584 (inactive) | 0.445
2 | CON=Cc1ccc(C(=O)N2[C@H](c3ccc(C)cc3)[C@@H](C)CC[C@H]2C(=O)OC)cc1 | -0.0731 | -1.63 (inactive) | -0.183 (inactive) | 0.336 (inactive) | -0.158 (inactive) | 0.651 | 0.0398 | 0.144 | 0.568 | 0.441 | -0.134 (inactive) | -0.147 | 1.65 (inactive) | 1.25 (inactive) | 0.0014 (inactive) | 1.1 (inactive) | -0.0424 | -0.88 (inactive) | -0.304 (inactive) | -0.376
3 | CO[C@@H]1COC(=O)[C@@H](C)COC(=O)[C@@H](C)NC(=O)CC=C[C@@H]1C | 0.102 | -4.69 (inactive) | -2.01 (inactive) | -0.129 (inactive) | -0.694 (inactive) | -0.457 | -0.246 | 1.65 | 0.717 | 1.51 | -0.294 (inactive) | 0.682 | -1.15 (inactive) | -1.26 (inactive) | 0.645 (inactive) | -0.858 (inactive) | 1 | -0.675 (inactive) | -2.43 (inactive) | -2.91
4 | O=C1[C@H]2[C@H]3[C@H](O)[C@H](O)CC(=NOC[C@@H](O)COCc4ccco4)[C@@H]3CC[C@H]2C(=O)N1C[C@@H]1CCCO1 | 0.149 | 0.0304 (inactive) | 0.835 (inactive) | -0.207 (inactive) | -0.0793 (inactive) | -0.0625 | -0.263 | 3.22 | 3.3 | 1.59 | 0.916 (inactive) | -0.0061 | 2.05 (inactive) | 0.544 (inactive) | -0.0602 (inactive) | 0.329 (inactive) | -0.605 | 0.222 (inactive) | 0.374 (inactive) | 0.382
5 | CC(CCN1CCCc2nc(C)c(C)cc21)=NO[C@@H](C)c1cc(-c2c(C)cc(C)cc2C)no1 | 0.0353 | -0.636 (inactive) | -0.501 (inactive) | -0.0591 (inactive) | -0.559 (inactive) | 0.327 | 0.111 | 0.464 | -0.184 | 0.54 | 1.22 (inactive) | 0.0402 | 3.44 (inactive) | 0.762 (inactive) | 1.35 (inactive) | 0.465 (inactive) | 0.124 | -1 (inactive) | -0.469 (inactive) | 0.221
6 | COC(=O)CC=C[C@@H](C)[C@H](OCc1cccc(-c2ccccc2)c1)C1CCCCC1 | -0.106 | -0.44 (inactive) | 0.125 (inactive) | 0.68 (inactive) | -0.198 (inactive) | 1.85 | -0.176 | 0.439 | -0.17 | 0.412 | -0.249 (inactive) | -0.289 | 1.56 (inactive) | 1.02 (inactive) | 0.0674 (inactive) | 0.367 (inactive) | -0.484 | -0.491 (inactive) | 0.228 (inactive) | -0.471
7 | CCN1C(=O)[C@@H]2[C@H]3C(=CC[C@@H]2C1=O)C1(OCCCO1)[C@H]1O[C@H]1[C@H]3O | 0.36 | -8.11 (active) | 0.291 (inactive) | 0.196 (inactive) | 23.3 (active) | 1.13 | 0.0513 | 0.616 | 1.09 | 0.956 | -0.721 (inactive) | 0.167 | 27.2 (active) | 12.1 (active) | 1.38 (inactive) | 1.18 (inactive) | -0.295 | 0.104 (inactive) | -5.5 (inactive) | -5.86
8 | CCOC(=O)[C@H](CC(C)C)NC(=O)CCC1CC(OC(=O)NCc2cccc3ccccc23)CC2(CCCC(COC(=O)NCCc3ccc(Cl)cc3)O2)O1 (stereo not given in full) | 0.0502 | -0.933 (inactive) | -1.39 (inactive) | -0.707 (inactive) | -1.17 (inactive) | 0.614 | -0.0987 | 0.549 | 0.372 | 0.728 | 0.692 (inactive) | -0.14 | 3.31 (inactive) | 0.0962 (inactive) | -0.837 (inactive) | -0.466 (inactive) | 0.367 | 0.274 (inactive) | 0.623 (inactive) | 1.24
9 | CCC=CCCC(OC(=O)c1ccc(Br)cc1)C1=CCCCC1=O (stereo not given) | -0.0451 | -1.29 (inactive) | 1.45 (inactive) | -0.158 (inactive) | 3.09 (inactive) | 0.148 | -0.195 | 1.08 | 1.87 | 1.46 | -0.686 (inactive) | -0.3 | 3.4 (inactive) | 0.626 (inactive) | -0.0019 (inactive) | -0.366 (inactive) | 0.86 | -0.126 (inactive) | -0.534 (inactive) | -3.12
